These results are taken from PubChem BioAssay AID1063 (University of Pittsburgh Molecular Library Screening Center, 2008).

SMILES strings stand for the structures. Hit rate of the full screen: of about 200,000 compounds, about 18,000 (9%) were called active. No stated cut-off is given here; in the data, active means inhibition above about 50%; inactive means the rest. The entries come from a sample that favours actives as a whole.

Broadly, the inhibition is the relative decrease from the control value, in per cent.

This experiment in a line: antileishmanial activity against promastigotes – primary screen (AID 1063).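 Further: promastigotes grown with compound for 44 hours at 28 °C.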 Conditions: Leishmania major promastigotes, resazurin fluorescence viability; at 10 µM; active compounds read high.
With `COC(=O)c1cc(Cl)c(NC(=O)c2ccco2)cc1OC`, the inhibition is 8.8% (inactive). Turning to `NC(=O)c1ccc(CN2CCC(Cc3ccccc3)CC2)cc1`, the inhibition is 86.9% (active).

With `COc1cc(C(=O)OCc2ccc([N+](=O)[O-])cc2)cc(OC)c1OC`, the inhibition is -8.98% (inactive). Turning to `CSc1ccccc1C(=O)NCc1ccccc1`, the inhibition was -0.25% (inactive). Take `CCCCN(C)CCC(=O)Nc1ccc(Cl)cc1`: the inhibition is 63.4% (active). As for `COc1cccc2cc(C(C)N(CCCN3CCOCC3)C(=O)Nc3ccc(Cl)cc3)oc12` (stereo not drawn), the figure is 48.2% (inactive). The value for `COC(=O)c1cc(NC(=O)c2cccnc2)ccc1N1CCOCC1` was -4.83% (inactive); that for `O=C(C1CCN(S(=O)(=O)Cc2ccccc2)CC1)N1CCCc2ccccc21` was 24.6% (inactive). The value for `CC(CCc1ccccc1)NCC(O)c1cccc([N+](=O)[O-])c1` (stereo not drawn) was 59.5% (active).

With `CN(CC(=O)Nc1ccccc1F)CC(=O)Nc1ccccc1Br`, the inhibition was -4.41% (inactive). As for `CC1CC(C)CN(C/C=C/c2ccccc2[N+](=O)[O-])C1` (stereo not drawn), the figure is 83.9% (active). As for `O=C(CC1C(=O)NCCN1Cc1ccc(-c2ccccc2)cc1)NCc1ccncc1` (stereo not drawn), the figure is -2.72% (inactive); as for `Oc1ccc(N2CCN(C(=S)NCc3ccccc3)CC2)cc1`, 53.4% (active); as for `CCn1c(=N)c(C(=O)NCCCOC)cc2c(=O)n3cccc(C)c3nc21`, 28.4% (inactive). The value for `CCCCCc1nnc(NC(=O)c2ccc(=O)n(C)n2)s1` was 1.57% (inactive); that for `CC(C)(C)N(CC#CCC(O)(c1ccccc1)C1CCCC1)CCO` (stereo not drawn) was 3.46% (inactive). For `Cc1[nH][nH]c(=O)c1C(c1ccc2c(c1)OCO2)c1c(C)[nH][nH]c1=O`, the inhibition was 25.9% (inactive). As to `COc1cc2c(cc1OC)C(c1ccncc1)CC(=O)N2` (stereo not drawn), the inhibition is -6.82% (inactive). As for `Cc1ccc(C(=O)COc2cccc(NC(=O)c3ccco3)c2)cc1`, the inhibition is 64.6% (active). Turning to `CCCCC(C(=O)OCC(=O)c1ccc(OC)cc1)N1C(=O)c2ccccc2C1=O` (stereo not drawn), the inhibition was -3.44% (inactive). Turning to `CCOc1ccc(OCc2cccc(C(=O)N(CC)CC)c2)cc1`, the inhibition is 0.53% (inactive). As for `Cc1cc(C)c([N+](=O)[O-])cc1-c1ccc(/C=N/NC(=O)c2nonc2N)o1`, the inhibition is 14.1% (inactive). On to `Cc1ccc(/C([O-])=C(/C(=S)NCc2ccco2)[n+]2ccccc2)cc1[N+](=O)[O-]`, for which the inhibition is -2.58% (inactive). As to `O=C(NCCOc1ccccc1)c1ccccc1`, the inhibition is -1.77% (inactive). With `CCCCN(C(=O)COc1ccc(NC(C)=O)cc1)C1CCS(=O)(=O)C1` (stereo not drawn), the inhibition was -9.97% (inactive).

As to `[O-][n+]1c2c(nn1-c1ccc(Cl)c(Cl)c1)-c1nonc1CC2`, the inhibition was 13.6% (inactive). On to `COc1ccc(C)cc1Nc1nc(-c2c(C)[nH]c3ccccc23)cs1`, for which the inhibition was 97.8% (active). Take `C=CCNC(=O)/C(=C\c1cccc([N+](=O)[O-])c1)NC(=O)c1ccccc1`: the inhibition is -2.62% (inactive).

As to `CC(C)OCCCNC(=O)c1ccc(C2SCC(=O)N2Cc2ccco2)cc1` (stereo not drawn), the inhibition is -3.9% (inactive). The value for `CCOc1cc(N2CCOCC2)c(OCC)cc1NC(=O)COc1cccc2cccnc12` was 100% (active); that for `CNc1nc2c(C)cccn2c(=O)c1C=Nc1ccc(OC)cc1` was 1.72% (inactive). In the case of `COc1ccc(C(C)=O)cc1CSc1nc2nc(C)cc(C)n2n1`, the inhibition was -4.13% (inactive). On to `CCN(CC)C(=O)N(CC)Cc1ccccc1`, for which the inhibition was 0.88% (inactive).

For `CC1CC2=C(CC1/C=N/NC(N)=S)C(C)(C)CCC2` (stereo not drawn), the inhibition was 100% (active). For `Oc1c(C(c2ccccn2)N2CCOCC2)ccc2cccnc12` (stereo not drawn), the inhibition is 5.34% (inactive). The value for `O=C(/C=C/c1ccc(F)cc1)NCCNC(=O)/C=C/c1ccc(F)cc1` was -1.31% (inactive); that for `Nc1cccc(CCc2nc3ccccc3[nH]2)c1` was -2.96% (inactive). The value for `COc1cc2c(cc1OC)CN(C(=O)c1ccc(S(=O)(=O)N3CCCCCC3)cc1)CC2` was 24.6% (inactive); that for `O=C(COC(=O)CC1CC2CCC1C2)NC(=O)NC1CCCC1` (stereo not drawn) was -2.24% (inactive). The value for `CCn1nc(C)c(CN2CCN(Cc3ccc(OC)c(C)c3C)C(CCO)C2)c1C` (stereo not drawn) was 5.83% (inactive); that for `Nc1nonc1-n1nnc(C(=O)N/N=C/c2cc(Br)ccc2O)c1CSC1=NCCS1` was 50.8% (active); that for `COc1ccccc1OCCNC(=O)c1cc([N+](=O)[O-])cc([N+](=O)[O-])c1` was 93.5% (active).

For `CC(C)OCC(O)CN1CCN(C(c2ccccc2)c2ccccc2)CC1` (stereo not drawn), the inhibition was 0.57% (inactive). As for `O=C(CCN1C(=O)c2ccccc2C1=O)Nc1cccc(F)c1`, the inhibition was 89.8% (active).

For the compound `CN1CCN(CC#CCC2(O)c3ccccc3-c3ccccc32)CC1`, the inhibition is -6.57% (inactive).

In the case of `COc1ccc(-c2nc3cnccn3c2NC(C)(C)CC(C)(C)C)cc1O`, the inhibition was 32.8% (inactive). The value for `Cc1ccc(NC(=S)N(Cc2ccco2)C(C)c2cccs2)cc1` (stereo not drawn) was 51.8% (active). The value for `Cc1ccc(C(=O)O)cc1N1C(=O)CCCC1=O` was -2.53% (inactive); that for `O=C(c1ccc(F)cc1)N1CCC(n2nnc3ccccc32)CC1` was 1.08% (inactive).

With `COC(=O)/C(=C1\Oc2ccc(C(C)(C)C)cc2S1)C(F)(F)F`, the inhibition is -4.31% (inactive). The value for `CC(C)c1cc(NCc2ccccn2)n2c(nc3ccccc32)c1C#N` was 8.36% (inactive); that for `O=[N+]([O-])c1cc(Br)c(O)c(/C=N/Nc2nc3ccccc3s2)c1` was -6.02% (inactive). The value for `CCOc1ccc(NS(=O)(=O)c2cc(C)c(C)cc2C)cc1` was 5.1% (inactive); that for `CCCC(C(=O)NCc1ccco1)N(C(=O)CNS(=O)(=O)c1ccccc1)C1CCCC1` (stereo not drawn) was 60% (active); that for `COCCNC(=O)/C(C#N)=C/c1nc(N(C)C)n(-c2ccc(F)cc2)c1Cl` was 10.3% (inactive). The value for `O=C(COc1cc(Cl)c(Cl)cc1Cl)NCCc1ccccn1` was -5.85% (inactive); that for `O=C1NC(c2cccc(Cl)c2)Nc2ccccc21` (stereo not drawn) was -1.93% (inactive); that for `Cc1cccc(C(=O)OC(C)CN2CCN(C)CC2)c1` (stereo not drawn) was 3.94% (inactive). Regarding `CCOc1cccc(-c2nn3c(-c4ccccn4)nnc3s2)c1`, the inhibition was 6.06% (inactive). For `N/C(=N\OC(=O)Cc1ccc([N+](=O)[O-])cc1)c1ccccn1`, the inhibition is 98.7% (active). Consider `O=C(O)CCC(=O)Nc1nc2ccc([N+](=O)[O-])cc2s1`, for which the inhibition is -7.18% (inactive).

Take `Cc1c(Cl)c([N+](=O)[O-])nn1CCCC(=O)Nc1cc(Cl)ccc1Cl`: the inhibition was 0.47% (inactive). Regarding `CCCCOc1ccc(N(CC(=O)NC(C)C)C(=O)CCC(=O)Nc2ccccn2)cc1`, the inhibition is 0.57% (inactive).
